# Screening results from PubChem BioAssay.
# Compounds with a hit are over-represented: about 1.6% of the library has one in this group of screens.
# FUS yeast rescue: qHTS for Suppressors of FUS Proteinopathy: Primary screen using FUS-linked yeast assay. S. cerevisiae FUS-expressing, growth rescue, OD600, 24 h. Potency, µM (titrated, usually from 76.6 µM), most hits filed as activators. 390,000 tested, 0.24% active. AID 1347120, 2019;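 also: plate controls were DMSO vehicle for no effect and reference control for full effect; nearly all actives have a fitted effect of over 55% in size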
#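 Read-out: OD at 600 nm after 24hr at 30C, reporting rescue of FUS-induced yeast toxicity. Cells at OD 0.005 in galactose (2%) minimal medium; compounds tested in a dilution series; CP55940 titration from 92uM final as control.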
# 12-LOX inh: Primary qHTS assay for inhibitors of human arachidonate 12S-lipoxygenase (ALOX12): Round 2; purified 12hLO, xylenol orange hydroperoxide absorbance; Potency, µM (doses to about 108 µM), inactives show at the highest dose activity change, negative = inhibition, actives largely listed as inhibitors; 580,000 tested, 1.1% active; also: % is scaled to controls: 0 for no effect and ±100 for the full control effect
# Target sequence (P18054 whole entry, looked up): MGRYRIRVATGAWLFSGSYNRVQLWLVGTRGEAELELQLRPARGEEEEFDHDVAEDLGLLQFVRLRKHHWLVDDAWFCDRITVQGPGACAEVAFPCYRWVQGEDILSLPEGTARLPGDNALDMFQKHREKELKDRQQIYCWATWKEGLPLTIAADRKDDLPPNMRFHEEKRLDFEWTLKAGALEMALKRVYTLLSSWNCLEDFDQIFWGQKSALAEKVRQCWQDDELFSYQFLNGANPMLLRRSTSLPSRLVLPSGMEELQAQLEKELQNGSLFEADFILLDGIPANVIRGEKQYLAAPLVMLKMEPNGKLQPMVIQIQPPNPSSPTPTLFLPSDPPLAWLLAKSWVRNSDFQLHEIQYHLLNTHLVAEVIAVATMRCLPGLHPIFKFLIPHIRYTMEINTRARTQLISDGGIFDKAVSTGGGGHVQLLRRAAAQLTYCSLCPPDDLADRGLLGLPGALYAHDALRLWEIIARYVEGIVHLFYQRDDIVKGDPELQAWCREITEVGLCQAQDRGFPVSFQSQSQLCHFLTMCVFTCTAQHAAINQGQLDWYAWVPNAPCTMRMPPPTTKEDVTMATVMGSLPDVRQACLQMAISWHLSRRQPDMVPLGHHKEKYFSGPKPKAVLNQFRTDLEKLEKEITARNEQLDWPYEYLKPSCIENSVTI
#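 Purified human 12hLO (150 nM final) in 25 mM Hepes, 0.01% Triton X-100, pH 7.0 was preincubated 15 min at room temperature with compound. Then 40 uM arachidonic acid was added, 30 min. Hydroperoxide was read by Fe-XO absorbance ratio 573/405 nm.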
# gsp antag: qHTS for Antagonists of gsp, the Etiologic Mutation Responsible for Fibrous Dysplasia/McCune-Albright Syndrome: qHTS. gsp-mutant cells, cAMP HTRF, 30 min. Potency, µM (top dose mostly 76.9 µM), for inactives: at the highest dose activity change, negative = inhibition, most hits filed as inhibitors. 340,000 tested, 0.4% active. AID 624288, 2012; calls by dose curve; cell line not stated here;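 also: intracellular cAMP measured with PDE inhibitor Ro 20-1724 present during compound exposure; % is scaled to controls: 0 for no effect and ±100 for the full control effect; nearly all actives have a fitted effect of over 65% in size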
#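 Cells in G418 medium, seeded 16-24 h, 37C; buffer exchange to DPBS + 1 mM CaCl2, 0.5 mM MgCl2, 0.05% BSA; cpds in DMSO + […] (300 uM stock), 30 min 37C; HTRF cAMP detection.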
# Mito fusion act: qHTS Assay for Small Molecule Inhibitors of Mitochondrial Division or Activators of Mitochondrial Fusion; S. cerevisiae fusion-defective mutant growth rescue, CellTiterGlo 48 h; AID 485298, 2010; Potency, µM (series often up to 46.1 µM), without a hit: at the top dose growth rescue (activation), usual class: activators; 320,000 tested, 0.23% active; also: % of control where 0% means no effect; nearly all actives have a fitted effect of over 45% in size
#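 Temperature-sensitive fusion-defective S. cerevisiae (e.g. fzo1-1, mgm1-5) were grown with compound in YPEG medium (3% ethanol, 3% glycerol) for 48 hours at 37C. Growth rescue was measured as viability by CellTiterGlo luminescence after 10 minutes at ambient.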
# gsp ag: qHTS for Agonist of gsp, the Etiologic Mutation Responsible for Fibrous Dysplasia/McCune-Albright Syndrome: qHTS; Potency, µM (series often up to 76.9 µM), without a hit: at the top dose activation (cAMP increase), actives largely listed as activators; gsp mutant cells, cAMP HTRF, 30 min; 340,000 tested, 0.13% active; active = well fitted activation curve with a large enough effect; inconclusive = small, poorly fitted or top-dose-only effect, or another doubt; inactive = no such curve, though single readings can be large or run the other way; cell line not stated here;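 also: phosphodiesterase inhibitor Ro 20-1724 added with compounds to block cAMP breakdown; nearly all actives have a fitted effect of over 60% in size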
#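 Cells stably selected in G418 were plated at 2000/well, grown 16-24 hr, then given compounds in DMSO with the PDE inhibitor […] (300 uM solution added) for 30 min at 37C; cAMP was read by HTRF.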
# Numbers without * were called inactive; i = inactive; ? = inconclusive; . = no result shown; ! = not confirmed by another sample; [ ] = remark or other dose. Unless noted, calls follow the shape of the dose curve; as a rule, active = well fitted curve in the direction sought with a large enough effect; inconclusive = small, poorly fitted or top-dose-only effect, or another doubt; inactive = no such curve, though single readings can be large; an effect the other way counts as inactive or inconclusive. Potency is read from the fitted curve at half-maximal effect.
SMILES,FUS yeast rescue,12-LOX inh,gsp antag,Mito fusion act,gsp ag
O=C1OCC(CO)(CO)N=C1NNc1cc(Cl)ccc1Cl,i,?,-5.7%,-3.6%,1.4%
CN(C)S(=O)(=O)c1ccc(-c2csc(N/N=C/c3ccc(O)cc3)n2)cc1,i,?,31.6µM*,4.9%,7.0%[15.4 µM]
Cc1nn(-c2ccc(C(C)C)cc2)c(C)c1[C@@H]1C=C[C@@H](NC(=O)NC(C)C)C1,.,14.4%[176 µM],.,.,.
O=C1CSC(c2ccc(F)cc2)N1c1nc2ccccc2s1 (configuration not stated),i,3.0%,-14.5%,12.6µM*,15.4%
COC(=O)[C@]1(Sc2ccc(C)cc2)CC(=O)N[C@@H]1c1ccco1,i,?,.,.,.
CC(C)(C)C(=O)NC(=S)NCc1ccccc1,.,39.8µM*,-0.8%,-0.3%,-0.4%
O=C(/C=C/c1ccccc1)OCCc1ccccc1,.,5.7%[176 µM],.,.,.
COC(=O)c1c(C)nc2ccccc2c1C(=O)O,.,-5.1%,7.8%,-1.2%,8.8%
COc1ccc(Cl)cc1Nc1ccc2cc(S(=O)(=O)N3CCCCC3)ccc2n1,?,50.1µM*,.,.,.
CN(CCc1noc(-c2ccccc2)n1)S(=O)(=O)c1cccc2nsnc12,.,-16.6%,.,.,.
CCCOc1ccc(-c2nc3ccc(-c4ccc(OC)c(OC)c4OC)cc3o2)cc1,.,4.2%,.,.,.
NC(=O)c1ccc(OC2CCN(S(=O)(=O)c3ccc(F)cc3)CC2)nc1,.,5.2%,.,.,.
Cc1cc(Cl)ccc1NC(=S)NCCc1ccc(Cl)cc1,i,22.4µM*,-16.8%,-20.7%,-88.1%
CC(C)(C)OC(=O)C[C@H]1C/C=C\C[C@@H](CC(=O)N(CCO)Cc2ccccc2)C(=O)N[C@H](Cc2c[nH]c3ccccc23)COC1=O,20µM*,4.1%,-13.6%,.,-25.4%
O=C(/C=C/c1ccc(-c2ccccc2)o1)c1ccccc1,.,?,-9.5%,22.7%,3.9%
C/C(=N\NC(=S)NCCc1ccccc1)c1ccc(Cl)cc1,.,35.5µM*,-8.4%,-1.1%,5.6%
Cc1ccc(-c2cc(N)n[nH]2)cc1,28.2µM*,40.3%,3.4%,-2.8%,-8.5%
Cc1cc(C)c(OCC(=O)Nc2nonc2-c2ccc(Cl)cc2)c(C)c1,.,-5.6%,.,.,.
CC1=C/C(=C(/c2cc(C)c(O)c(Br)c2)c2ccccc2S(=O)(=O)O)C=C(Br)C1=O,i,?,20µM*,-11.0%,-160.6%
CCNc1nc(-c2ccc(NC(C)=O)cc2F)cs1,.,7.08µM*,.,.,.
Cc1ccc(NC(=S)N(C)N)cc1Cl,i,?,8.5%,5.9%,8.0%
CC(C)=CC[N+](C)(C)CC#Cc1ccccc1,.,0.4%,.,.,.
O=C(c1ccc(OCCN2CCCCC2)cc1)c1c(-c2ccc(O)cc2)sc2cc(O)ccc12,?,13.7µM*!,-7.9%,18.4µM*!,.
COc1ccc(Oc2cn[nH]c2-c2ccc(O)cc2O)cc1,i,73.2%,6.8%,9.2%,-33.1%
CC(=O)c1c(C)oc2c(Br)cc(NS(=O)(=O)c3ccc(Br)cc3)cc12,i,44.7µM*,.,.,.
Cc1ccc(CCN2CCC3(Cc4ccccc4CNC3=O)C2)cc1 (configuration not stated),.,12.6µM*,.,.,.
CCCNS(=O)(=O)c1cc(CN2C(=O)c3cccnc3C2=O)ccc1OC,i,?,3.0%,8.3%,31.6µM*
Clc1cccc(N/N=C(/c2ccccc2)c2ccncc2)c1,.,39.8µM*,.,.,.
COCCn1cnnc1SCc1cccc(F)c1,.,4.5%,.,.,.
